Assay [1] is described as follows: resazurin metabolic signal in HepG2 cells – cell-based, resazurin fluorescence, 24 h, PK04 Diversity Set, profiling panel (AID 1172). Also: test concentration not given here. As to conditions: HepG2 viability, higher = more signal.
Assay [2] is described as follows: budding yeast growth changes without added modifier – OD600, strain BY4716, 24 h, basal condition, primary screen (AID 1173). The conditions noted are these: S. cerevisiae BY4716 growth, OD600, 24 h; higher = more signal, called active from +8 up or from −8 down.
A short description of assay [3]: viability profiling in MM1S myeloma cells – cell-based, resazurin fluorescence, basal, 24 h, PK04 Diversity Set, profiling panel (AID 1174).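 Also: MM1S multiple myeloma cell line; test concentration not given here.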 As to conditions: higher = more signal, called active from +8 up or from −8 down.
Assay [4] deals with Dihydroorotate dehydrogenase (quinone), mitochondrial (Plasmodium falciparum (isolate 3D7)) (UniProt Q08210). Kind of assay: inhibition of P. falciparum DHODH – biochemical, C-terminal His tag, absorbance 600 nm, primary screen (AID 1175).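 Also: recombinant parasite enzyme with a five histidine tag at its C terminus; test concentration not given here.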 The conditions noted are these: PfDHODH enzyme, DCIP absorbance 600 nm; higher = more signal, called active from +8 up or from −8 down.
Dihydroorotate dehydrogenase (quinone), mitochondrial (Plasmodium falciparum (isolate 3D7)), sequence (Q08210 whole entry, looked up): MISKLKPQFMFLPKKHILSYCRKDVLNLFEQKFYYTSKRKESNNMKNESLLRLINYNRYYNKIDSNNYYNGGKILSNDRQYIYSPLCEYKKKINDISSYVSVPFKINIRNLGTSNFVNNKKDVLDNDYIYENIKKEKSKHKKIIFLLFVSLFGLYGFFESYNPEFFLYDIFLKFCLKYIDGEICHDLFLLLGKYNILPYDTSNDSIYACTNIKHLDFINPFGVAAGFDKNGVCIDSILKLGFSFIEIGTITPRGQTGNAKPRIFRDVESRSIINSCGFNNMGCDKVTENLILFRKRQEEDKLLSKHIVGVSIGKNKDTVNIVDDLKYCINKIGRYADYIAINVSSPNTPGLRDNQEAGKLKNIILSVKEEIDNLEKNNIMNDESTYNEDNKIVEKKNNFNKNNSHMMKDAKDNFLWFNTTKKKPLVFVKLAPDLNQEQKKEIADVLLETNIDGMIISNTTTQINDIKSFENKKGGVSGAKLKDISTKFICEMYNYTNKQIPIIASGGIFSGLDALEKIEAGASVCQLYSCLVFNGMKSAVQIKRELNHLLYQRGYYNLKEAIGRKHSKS
Assay [5] in a line: inhibition of PAO1 biofilm formation – strain PAO1, LB-PBS medium, absorbance 600 nm, primary screen (AID 1176). Also: test concentration not given here. The conditions noted are these: P. aeruginosa PAO1 growth/biofilm, A600, 12 h; higher = more signal.
Assay [6] is described as follows: growth modulation of vineyard yeast isolate – strain RM11-1a, OD600, basal, 24 h, primary screen (AID 1177).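 Also: cultures grown under basal conditions with no added stressor; test concentration not given here.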 As to conditions: S. cerevisiae RM11-1a growth, OD600, 24 h; higher = more signal, called active from +8 up or from −8 down.
Assay [7] can be described thus: growth of efflux-deficient E. coli DRC39 – strain DRC39, OD650, 24 h, E. coli filamentation inducers, primary screen (AID 1178).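 Also: growth measured as culture turbidity by optical density at 650 nm; test concentration not given here.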 The conditions noted are these: E. coli DRC39 acrAB, higher = more signal, called active from +8 up or from −8 down.
The nature of assay [8]: growth of efflux-deficient E. coli DRC39 – strain DRC39, OD650, 48 h, E. coli filamentation inducers, primary screen (AID 1179).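 Also: screen aims at cell division blockers that make cells filament.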 As to conditions: E. coli DRC39 delta-acrAB growth, higher = more signal, called active from +8 up or from −8 down.
A short description of assay [9]: viability profiling in RPMI8226 myeloma cells – cell-based, resazurin fluorescence, basal, 24 h, PK04 Diversity Set, profiling panel (AID 1180).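 Also: RPMI8826 multiple myeloma cell line at 5000 cells per well; test concentration not given here.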 As to conditions: higher = more signal.
The target in assay [10] is E3 ubiquitin-protein ligase XIAP (Homo sapiens) (UniProt P98170). Kind of assay: small molecules binding XIAP protein – biophysical, small-molecule microarray, fluorescence 635 nm, primary screen (AID 1181).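 Also: score merges 667 nm emission and signal to noise over triplicate slides.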 The conditions noted are these: higher = more signal.
E3 ubiquitin-protein ligase XIAP (Homo sapiens), sequence (P98170 whole entry, looked up): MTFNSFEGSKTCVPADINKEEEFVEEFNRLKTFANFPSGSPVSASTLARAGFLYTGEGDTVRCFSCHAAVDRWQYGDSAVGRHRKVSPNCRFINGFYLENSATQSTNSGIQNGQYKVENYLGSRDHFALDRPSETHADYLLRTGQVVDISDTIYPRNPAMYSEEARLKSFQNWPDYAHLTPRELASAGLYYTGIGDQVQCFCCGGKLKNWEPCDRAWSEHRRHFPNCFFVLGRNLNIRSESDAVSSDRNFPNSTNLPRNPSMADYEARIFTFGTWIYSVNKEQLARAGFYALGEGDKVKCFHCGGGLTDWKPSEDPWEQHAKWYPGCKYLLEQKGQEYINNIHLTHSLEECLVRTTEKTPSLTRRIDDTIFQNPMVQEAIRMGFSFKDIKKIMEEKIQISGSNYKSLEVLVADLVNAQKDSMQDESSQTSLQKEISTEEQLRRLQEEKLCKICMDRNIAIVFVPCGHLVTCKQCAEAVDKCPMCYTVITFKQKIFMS

The source made the active and inactive calls. Unless noted, no rule for the calls is given here.

Regarding `CN1C(=O)C2C=CC(C(O)C3CC=CCC3)N(Nc3ccccc3)C2C1=O` (stereo not drawn), the z-score is -0.488 in assay [1]; 0.122 (inactive) in [2]; -0.533 (inactive) in assay [3]; 0.847 (inactive) in assay [5]; 0.0862 (inactive) in assay [6]; -1.11 (inactive) in assay [7]. For the same compound, the z-score in assay [8] is -0.196 (inactive); in [9], -0.568. In addition, the composite z-score in assay [4] was 0.0707 (inactive); in [10], 0.301.

`C=CC[C@]1(C(=O)O)N=C(c2ccc(OCCCO)cc2)O[C@H]1c1ccccc1N=[N+]=[N-]`: the z-score in [1] is 0.912; in assay [2], -0.761 (inactive); in [3] it was 0.777 (inactive); in assay [5], -1.1 (inactive); in assay [6], 1.21 (inactive); in assay [7], 2.63 (inactive). Also, the results for the z-score in assay [8] and in [9] were 1.65 (inactive) and 0.248, respectively. Further, the composite z-score is 0.589 (inactive) in [4] and -0.0095 in [10].

In the case of `COc1cc2c(cc1OC)CN(C(=O)[C@H]1[C@@H]3C(=O)O[C@@H](c4ccccc4)[C@@H](c4ccccc4)N3[C@@H](c3ccc(O)cc3)[C@]13C(=O)Nc1ccc(C#CC4(O)CCCCCC4)cc13)CC2`, the z-score in [1] is 0.496; in assay [2], 0.076 (inactive); in assay [3], -0.4 (inactive); in assay [5], 0.89 (inactive); in assay [6] it was 0.087 (inactive); in assay [7], -0.463 (inactive). For the same compound, the z-score in assay [8] is -0.794 (inactive); in assay [9], 1.15. Also, the composite z-score in assay [4] is -0.543 (inactive); in [10], 0.364.

Regarding `O=C1C[C@@](C(=O)NC2CC2)(c2ccc([N+](=O)[O-])cc2)[C@@H](c2ccc(CO)cc2I)N1CC12CC3CC(CC(C3)C1)C2`, the z-score in [1] is -3.54; in [2], 0.579 (inactive); in assay [3] it was -6.88 (inactive); in assay [5], 1.2 (inactive); in assay [6] it was 2.54 (inactive); in assay [7], -0.56 (inactive). For the same compound, the z-score in [8] was -0.869 (inactive); in assay [9], -5.45. Besides, the figures for the composite z-score in [4] and in [10] were 1.59 (inactive) and -0.095, respectively.

On to `CC(=O)NCCCC[C@@H]1NC(=O)[C@H]2C[C@@H](C(=O)NCCCCCCN(C)C)[C@@H](c3ccc(O)cc3)N2C1=O`, for which the z-score is -0.666 in [1]; -0.191 (inactive) in [2]; -1.56 (inactive) in assay [3]; -0.0059 (inactive) in assay [5]; -0.0236 (inactive) in assay [6]; -1.04 (inactive) in assay [7]. The z-score in [8] is -1.53 (inactive); in assay [9], -1.28. Further, the composite z-score is -0.231 (inactive) in assay [4] and 0.217 in [10].

For the compound `CN(C)c1ccc(C(O)C2C=CC3C(=O)NC(=O)C3N2Nc2ccc(Cl)cc2Cl)cc1` (stereo not drawn), the z-score in assay [1] is -0.492; in assay [2], 0.454 (inactive); in [3] it was -1.44 (inactive); in assay [5], 0.683 (inactive); in assay [6], 0.839 (inactive); in assay [7] it was 0.221 (inactive). The figures for the z-score in assay [8] and in assay [9] were 0.0462 (inactive) and -1.44, respectively. In addition, the composite z-score in assay [4] was 0.438 (inactive); in assay [10], 0.0914.

For `CC(=O)NCCCC[C@@H]1NC(=O)[C@H]2C[C@@H](C(=O)NCCCCCCN(C)C)[C@@H](c3cccc(OCCO)c3)N2C1=O`, the z-score in [1] is -0.526; in assay [2], -1.16 (inactive); in assay [3], -0.143 (inactive); in [5], 0.42 (inactive); in [6], -0.0243 (inactive); in assay [7], 0.617 (inactive). Further, the figures for the z-score in [8] and in assay [9] were -0.197 (inactive) and -0.696, respectively. The composite z-score in [4] is -0.0259 (inactive); in assay [10] it was -0.0067.

In the case of `Cc1ccc(S[C@]2(C(=O)NC(C)C)CC(=O)N(Cc3cc(C(F)(F)F)cc(C(F)(F)F)c3)[C@@H]2c2ccc(CO)cc2I)cc1`, the z-score is 0.53 in [1]; -2.86 (inactive) in [2]; -2.27 (inactive) in [3]; 0.447 (inactive) in [5]; -0.59 (inactive) in assay [6]; 0.498 (inactive) in assay [7]. The figures for the z-score in assay [8] and in assay [9] were 1.02 (inactive) and -2.55, respectively. The composite z-score in assay [4] was 0.4 (inactive); in [10], -0.209.

As to `O=C1O[C@H](c2ccccc2)[C@H](c2ccccc2)N2[C@H]1[C@@H](C(=O)NC[C@H](O)c1ccccc1)[C@]1(C(=O)Nc3ccc(C#CC4=CCCCC4)cc31)[C@H]2c1ccc(OCCO)cc1`, the z-score in assay [1] is 0.0374; in [2], 1.17 (inactive); in assay [3], -2 (inactive); in assay [5], 2.05 (inactive); in assay [6], 3.28 (inactive); in assay [7], -0.227 (inactive). Moreover, the z-score in [8] is 0.262 (inactive); in assay [9], -3.18. For the same compound, the composite z-score in [4] was -0.186 (inactive); in [10], -0.316.

Regarding `CCOC(=O)C1=CCC(c2cccc3ccccc23)N(S(=O)(=O)c2ccc(C)cc2)C1` (stereo not drawn), the z-score in [1] was -0.739; in [2], 0.66 (inactive); in assay [3], -1.56 (inactive); in assay [5], 0.518 (inactive); in assay [6], -0.225 (inactive); in assay [7] it was -0.601 (inactive). Besides, the z-score in [8] is 0.0759 (inactive); in assay [9] it was -3.43. Besides, the composite z-score was -0.384 (inactive) in assay [4] and 0.397 in [10].

Turning to `CCCN1C(=O)[C@@]2(CCS(=O)(=O)c3ccccc3)N=C(c3ccc(OCCCO)cc3)O[C@H]2c2ccccc21`, the z-score is -0.561 in assay [1]; 1.27 (inactive) in assay [2]; -1.03 (inactive) in assay [3]; 0.469 (inactive) in assay [5]; 1.56 (inactive) in [6]; 0.861 (inactive) in assay [7]. For the same compound, the z-score was 0.163 (inactive) in [8] and -2.15 in assay [9]. The composite z-score in [4] is 2.02 (inactive); in assay [10], -0.072.

With `CO[C@H]1COC(=O)CC=C[C@H](C)COC(=O)[C@@H](OCc2ccccc2)C=C[C@@H]1C`, the z-score in [1] was -0.103; in assay [2], -0.348 (inactive); in [3], 1.46 (inactive); in assay [6] it was -1.22 (inactive); in [7], 0.566 (inactive); in [8], 0.171 (inactive). This compound displayed a z-score in [9] of 0.627. Also, the figures for the composite z-score in [4] and in assay [10] were -2.5 (inactive) and -0.22, respectively.

Regarding `C=CCC(OC(C)=O)[C@@H]1[C@@H](N(Cc2cc3ccccc3o2)C(=O)Cc2ccc(F)cc2)c2cc(OCCCO)ccc2N1C(=O)c1ccc(-c2ccccc2)cc1` (stereo partly drawn), the z-score in [1] was 1.13; in assay [2], -0.588 (inactive); in assay [3], -0.518 (inactive); in [6], -0.157 (inactive); in assay [7], 1.17 (inactive); in assay [8], 0.845 (inactive). This compound also returned a z-score in assay [9] of 0.673. For the same compound, the composite z-score in assay [4] was -0.177 (inactive); in assay [10], -0.332.

The record behind these values is PubChem BioAssay.
